# Data taken from article PMC7862700, “An all-to-all approach to the identification of sequence-specific readers for epigenetic DNA modifications on cytosine”.
# Key:
# Test in all cases: DAPPL (digital affinity profiling via proximity ligation, sequencing); 10 mM Tris-HCl pH 7.5, 50 mM NaCl, 1 mM DTT, 4% glycerol, room temperature, 30 min; GST-TFs on glutathione beads, 16-mer random dsDNA library, 0.1% formaldehyde crosslink after washing; high values mean tight binding
# FLI1 = molecular target: T1, FLI1 (Homo sapiens, UniProt Q01543 1-452); details: protein: recombinant; tags: N-terminal GST; dsDNA, one strand shown
# T1 sequence: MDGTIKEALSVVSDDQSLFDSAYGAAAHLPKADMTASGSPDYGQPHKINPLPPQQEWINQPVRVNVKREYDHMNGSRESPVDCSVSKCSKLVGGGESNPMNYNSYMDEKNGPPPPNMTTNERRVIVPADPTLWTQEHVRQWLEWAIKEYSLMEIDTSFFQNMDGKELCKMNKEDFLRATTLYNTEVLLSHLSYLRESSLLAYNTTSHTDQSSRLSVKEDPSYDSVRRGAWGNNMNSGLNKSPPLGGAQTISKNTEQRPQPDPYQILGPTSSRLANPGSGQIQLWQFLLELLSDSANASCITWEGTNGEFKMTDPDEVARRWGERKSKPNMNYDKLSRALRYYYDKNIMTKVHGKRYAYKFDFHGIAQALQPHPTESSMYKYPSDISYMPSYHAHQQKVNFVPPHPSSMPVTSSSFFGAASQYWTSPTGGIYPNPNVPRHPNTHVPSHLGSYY
# Method in brief: (§1)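 Human transcription factors carrying a GST fusion were produced in yeast, bound to glutathione beads, tagged with DNA barcodes and pooled together with a tag-only sample. Each pool was held with 200 nmole of a random double-stranded 16-mer DNA library in Tris/NaCl/DTT/glycerol buffer for 30 min at room temperature, then washed, crosslinked in 0.1% formaldehyde, proximity-ligated with BsaI/T4 ligase (1 h, 37 °C), PCR-amplified and sequenced on an Illumina NextSeq500. Binding signal is the read frequency of each hexamer for a given factor divided by its frequency in the tag-only sample.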
# ELK1 = molecular target: T2, ELK1 (Homo sapiens, UniProt P19419 1-428); details: protein: recombinant; tags: N-terminal GST; dsDNA, one strand shown
# T2 sequence: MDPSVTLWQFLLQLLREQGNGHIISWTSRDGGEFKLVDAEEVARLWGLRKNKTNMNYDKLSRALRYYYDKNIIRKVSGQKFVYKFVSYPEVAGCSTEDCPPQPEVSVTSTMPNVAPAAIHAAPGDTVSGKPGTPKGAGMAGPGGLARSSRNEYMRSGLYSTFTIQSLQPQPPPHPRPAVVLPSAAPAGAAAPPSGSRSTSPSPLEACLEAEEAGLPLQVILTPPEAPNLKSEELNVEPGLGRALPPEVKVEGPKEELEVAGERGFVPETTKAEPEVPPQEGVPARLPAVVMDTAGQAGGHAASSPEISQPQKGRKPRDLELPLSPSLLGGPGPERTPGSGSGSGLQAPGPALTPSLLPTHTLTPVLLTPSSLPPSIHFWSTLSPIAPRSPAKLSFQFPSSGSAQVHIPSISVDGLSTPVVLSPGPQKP
# Method in brief: as §1
# GABPA = molecular target: T3, GABPA (Homo sapiens, UniProt Q06546 1-454); details: protein: recombinant; tags: N-terminal GST; dsDNA, one strand shown
# T3 sequence: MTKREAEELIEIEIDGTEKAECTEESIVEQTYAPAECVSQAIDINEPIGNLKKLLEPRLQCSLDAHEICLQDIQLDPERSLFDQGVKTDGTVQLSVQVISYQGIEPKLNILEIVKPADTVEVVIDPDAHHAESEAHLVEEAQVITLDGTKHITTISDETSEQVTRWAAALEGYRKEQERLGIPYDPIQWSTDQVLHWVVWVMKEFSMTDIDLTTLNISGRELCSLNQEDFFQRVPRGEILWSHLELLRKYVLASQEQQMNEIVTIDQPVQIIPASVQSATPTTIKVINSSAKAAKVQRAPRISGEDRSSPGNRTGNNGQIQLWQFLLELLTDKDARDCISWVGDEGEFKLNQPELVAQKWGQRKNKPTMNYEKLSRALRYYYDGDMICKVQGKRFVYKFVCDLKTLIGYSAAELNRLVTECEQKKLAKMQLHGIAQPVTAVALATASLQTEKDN
# Method in brief: as §1
# ERG = molecular target: T4, ERG (Homo sapiens, UniProt P11308 1-479); details: protein: recombinant; tags: N-terminal GST; dsDNA, one strand shown
# T4 sequence: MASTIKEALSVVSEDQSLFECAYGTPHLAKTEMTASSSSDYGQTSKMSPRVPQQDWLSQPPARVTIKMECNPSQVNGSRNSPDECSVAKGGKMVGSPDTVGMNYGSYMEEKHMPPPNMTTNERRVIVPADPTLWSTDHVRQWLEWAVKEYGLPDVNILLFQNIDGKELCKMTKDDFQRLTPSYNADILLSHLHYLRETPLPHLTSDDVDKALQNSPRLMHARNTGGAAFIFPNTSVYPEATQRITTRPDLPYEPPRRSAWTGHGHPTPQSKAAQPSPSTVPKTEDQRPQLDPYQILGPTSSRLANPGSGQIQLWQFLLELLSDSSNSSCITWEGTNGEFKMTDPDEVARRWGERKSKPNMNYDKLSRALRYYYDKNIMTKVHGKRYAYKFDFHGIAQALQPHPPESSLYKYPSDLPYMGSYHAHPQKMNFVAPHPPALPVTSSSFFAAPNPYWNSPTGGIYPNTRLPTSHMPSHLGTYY
# Method in brief: as §1
# ELF1 = ELF1 (Homo sapiens, UniProt P32519 1-619); details: protein: recombinant; tags: N-terminal GST; dsDNA, one strand shown
# Method in brief: as §1
# EHF = molecular target: T5, EHF (Homo sapiens, UniProt Q9NZC4 1-300); details: protein: recombinant; tags: N-terminal GST; dsDNA, one strand shown
# T5 sequence: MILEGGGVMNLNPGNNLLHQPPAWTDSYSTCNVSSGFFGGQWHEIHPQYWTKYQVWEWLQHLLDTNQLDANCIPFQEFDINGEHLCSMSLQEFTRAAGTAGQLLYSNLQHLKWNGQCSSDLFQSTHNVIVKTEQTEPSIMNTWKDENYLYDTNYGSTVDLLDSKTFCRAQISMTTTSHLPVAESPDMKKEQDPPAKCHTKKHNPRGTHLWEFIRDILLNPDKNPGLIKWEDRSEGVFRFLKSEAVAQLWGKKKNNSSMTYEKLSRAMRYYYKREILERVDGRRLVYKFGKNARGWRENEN
# Method in brief: as §1
# SPI1 = SPI1 (Homo sapiens, UniProt P17947 1-270); details: protein: recombinant; tags: N-terminal GST; dsDNA, one strand shown
# Method in brief: as §1
# SPIB = SPIB (Homo sapiens, UniProt Q01892 1-262); details: protein: recombinant; tags: N-terminal GST; dsDNA, one strand shown
# Method in brief: as §1
# ELK3 = molecular target: T6, ELK3 (Homo sapiens, UniProt P41970 1-407); details: protein: recombinant; tags: N-terminal GST; dsDNA, one strand shown
# T6 sequence: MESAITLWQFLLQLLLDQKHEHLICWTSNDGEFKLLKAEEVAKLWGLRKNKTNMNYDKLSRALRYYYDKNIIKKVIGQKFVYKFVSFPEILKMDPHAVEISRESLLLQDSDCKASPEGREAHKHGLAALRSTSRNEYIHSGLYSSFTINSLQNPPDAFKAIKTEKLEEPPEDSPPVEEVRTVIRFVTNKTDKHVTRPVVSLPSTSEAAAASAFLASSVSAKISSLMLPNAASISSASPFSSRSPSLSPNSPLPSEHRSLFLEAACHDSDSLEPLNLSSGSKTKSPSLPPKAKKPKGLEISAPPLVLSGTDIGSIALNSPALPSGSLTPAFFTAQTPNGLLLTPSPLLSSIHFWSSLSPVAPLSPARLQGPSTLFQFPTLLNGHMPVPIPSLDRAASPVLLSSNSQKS
# Method in brief: as §1
# FEV = molecular target: T7, FEV (Homo sapiens, UniProt Q99581 1-238); details: protein: recombinant; tags: N-terminal GST; dsDNA, one strand shown
# T7 sequence: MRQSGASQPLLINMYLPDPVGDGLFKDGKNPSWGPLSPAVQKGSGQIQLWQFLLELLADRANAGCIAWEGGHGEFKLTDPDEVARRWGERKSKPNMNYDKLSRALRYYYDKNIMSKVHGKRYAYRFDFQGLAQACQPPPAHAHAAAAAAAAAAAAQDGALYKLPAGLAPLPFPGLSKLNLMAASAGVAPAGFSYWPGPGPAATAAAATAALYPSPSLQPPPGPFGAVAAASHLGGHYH
# Method in brief: as §1
# ETV5 = ETV5 (Homo sapiens, UniProt P41161 1-510); details: protein: recombinant; tags: N-terminal GST; dsDNA, one strand shown
# Method in brief: as §1
# HSF1 = HSF1 (Homo sapiens, UniProt Q00613 1-529); details: protein: recombinant; tags: N-terminal GST; chain copies: 3; dsDNA, one strand shown
# Method in brief: as §1
# SPIC = molecular target: T8, SPIC (Homo sapiens, UniProt Q8N5J4 1-248); details: protein: recombinant; tags: N-terminal GST; dsDNA, one strand shown
# T8 sequence: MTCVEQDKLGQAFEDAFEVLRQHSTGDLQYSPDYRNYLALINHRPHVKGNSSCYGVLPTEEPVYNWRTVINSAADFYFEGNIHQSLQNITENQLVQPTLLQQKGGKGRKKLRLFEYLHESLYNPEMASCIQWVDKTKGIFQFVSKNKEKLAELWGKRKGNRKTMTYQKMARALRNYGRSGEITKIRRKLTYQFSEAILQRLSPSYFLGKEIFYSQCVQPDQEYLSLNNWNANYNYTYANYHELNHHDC
# Method in brief: as §1
# ELF4 = ELF4 (Homo sapiens, UniProt Q99607 1-663); details: protein: recombinant; tags: N-terminal GST; dsDNA, one strand shown
# Method in brief: as §1
# ELK4 = molecular target: T9, ELK4 (Homo sapiens, UniProt P28324-2 1-405); details: protein: recombinant; tags: N-terminal GST; dsDNA, one strand shown
# T9 sequence: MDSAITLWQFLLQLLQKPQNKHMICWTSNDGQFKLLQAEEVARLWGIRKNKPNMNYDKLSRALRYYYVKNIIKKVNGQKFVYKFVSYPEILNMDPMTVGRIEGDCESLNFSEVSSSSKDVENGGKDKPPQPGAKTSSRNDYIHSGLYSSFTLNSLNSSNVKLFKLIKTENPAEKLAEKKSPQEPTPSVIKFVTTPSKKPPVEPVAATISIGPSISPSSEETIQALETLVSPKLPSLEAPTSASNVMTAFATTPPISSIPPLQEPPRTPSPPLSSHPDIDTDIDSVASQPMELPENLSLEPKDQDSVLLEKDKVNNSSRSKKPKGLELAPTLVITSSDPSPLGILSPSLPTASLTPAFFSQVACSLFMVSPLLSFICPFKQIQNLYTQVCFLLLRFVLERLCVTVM
# Method in brief: as §1
# ETV2 = molecular target: T10, ETV2 (Homo sapiens, UniProt O00321 1-342); details: protein: recombinant; tags: N-terminal GST; dsDNA, one strand shown
# T10 sequence: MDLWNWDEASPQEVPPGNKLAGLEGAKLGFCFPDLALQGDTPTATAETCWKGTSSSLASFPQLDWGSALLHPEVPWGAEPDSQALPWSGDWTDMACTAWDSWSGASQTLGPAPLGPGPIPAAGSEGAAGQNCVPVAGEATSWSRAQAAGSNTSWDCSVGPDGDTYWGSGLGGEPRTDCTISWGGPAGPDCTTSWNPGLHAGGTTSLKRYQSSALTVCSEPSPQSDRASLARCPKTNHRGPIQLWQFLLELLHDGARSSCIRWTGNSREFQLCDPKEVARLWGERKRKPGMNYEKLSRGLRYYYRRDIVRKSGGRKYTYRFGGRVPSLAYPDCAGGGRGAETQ
# Method in brief: as §1
# ELF3 = molecular target: T11, ELF3 (Homo sapiens, UniProt P78545 1-371); details: protein: recombinant; tags: N-terminal GST; dsDNA, one strand shown
# T11 sequence: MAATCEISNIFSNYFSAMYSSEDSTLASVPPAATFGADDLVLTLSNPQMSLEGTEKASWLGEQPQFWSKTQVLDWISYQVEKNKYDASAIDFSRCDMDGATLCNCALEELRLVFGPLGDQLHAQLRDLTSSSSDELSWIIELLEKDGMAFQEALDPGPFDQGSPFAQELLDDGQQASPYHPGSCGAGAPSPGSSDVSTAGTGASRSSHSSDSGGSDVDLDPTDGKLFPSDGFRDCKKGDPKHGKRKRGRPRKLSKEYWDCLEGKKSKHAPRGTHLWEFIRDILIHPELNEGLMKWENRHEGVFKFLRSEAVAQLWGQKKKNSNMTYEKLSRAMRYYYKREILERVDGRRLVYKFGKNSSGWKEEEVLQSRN
# Method in brief: as §1
# CRX = CRX (Homo sapiens, UniProt O43186 1-299); details: protein: recombinant; tags: N-terminal GST; dsDNA, one strand shown
# Method in brief: as §1
# ETV1 = ETV1 (Homo sapiens, UniProt P50549 1-477); details: protein: recombinant; tags: N-terminal GST; dsDNA, one strand shown
# Method in brief: as §1
# Sequence of SPIB (Q01892 whole entry): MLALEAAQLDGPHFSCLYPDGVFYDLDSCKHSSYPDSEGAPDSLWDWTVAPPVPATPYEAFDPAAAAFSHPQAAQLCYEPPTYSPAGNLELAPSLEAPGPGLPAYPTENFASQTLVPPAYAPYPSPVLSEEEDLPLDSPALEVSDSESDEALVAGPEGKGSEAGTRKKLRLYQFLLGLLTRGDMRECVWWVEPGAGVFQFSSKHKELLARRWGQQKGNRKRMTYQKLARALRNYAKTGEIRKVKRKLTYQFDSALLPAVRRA
# Sequence of ELF4 (Q99607 whole entry): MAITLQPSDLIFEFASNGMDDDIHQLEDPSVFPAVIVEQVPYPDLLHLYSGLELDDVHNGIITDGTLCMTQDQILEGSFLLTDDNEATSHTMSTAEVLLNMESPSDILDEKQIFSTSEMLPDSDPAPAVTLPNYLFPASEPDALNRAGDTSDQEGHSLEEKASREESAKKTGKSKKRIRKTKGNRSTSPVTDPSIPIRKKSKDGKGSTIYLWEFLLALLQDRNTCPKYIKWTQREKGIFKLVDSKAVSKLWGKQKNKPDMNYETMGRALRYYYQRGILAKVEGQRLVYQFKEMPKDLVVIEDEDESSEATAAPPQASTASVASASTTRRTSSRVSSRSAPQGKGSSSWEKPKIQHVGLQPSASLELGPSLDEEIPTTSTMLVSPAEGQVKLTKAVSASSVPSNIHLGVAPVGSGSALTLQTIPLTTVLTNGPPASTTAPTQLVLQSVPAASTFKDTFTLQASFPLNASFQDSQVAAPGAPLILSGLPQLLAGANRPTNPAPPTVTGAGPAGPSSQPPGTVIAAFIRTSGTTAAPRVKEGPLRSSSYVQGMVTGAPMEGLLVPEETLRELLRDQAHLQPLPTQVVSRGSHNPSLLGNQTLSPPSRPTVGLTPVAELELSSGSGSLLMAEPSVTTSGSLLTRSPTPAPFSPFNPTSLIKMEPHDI
# Sequence of HSF1 (Q00613 whole entry): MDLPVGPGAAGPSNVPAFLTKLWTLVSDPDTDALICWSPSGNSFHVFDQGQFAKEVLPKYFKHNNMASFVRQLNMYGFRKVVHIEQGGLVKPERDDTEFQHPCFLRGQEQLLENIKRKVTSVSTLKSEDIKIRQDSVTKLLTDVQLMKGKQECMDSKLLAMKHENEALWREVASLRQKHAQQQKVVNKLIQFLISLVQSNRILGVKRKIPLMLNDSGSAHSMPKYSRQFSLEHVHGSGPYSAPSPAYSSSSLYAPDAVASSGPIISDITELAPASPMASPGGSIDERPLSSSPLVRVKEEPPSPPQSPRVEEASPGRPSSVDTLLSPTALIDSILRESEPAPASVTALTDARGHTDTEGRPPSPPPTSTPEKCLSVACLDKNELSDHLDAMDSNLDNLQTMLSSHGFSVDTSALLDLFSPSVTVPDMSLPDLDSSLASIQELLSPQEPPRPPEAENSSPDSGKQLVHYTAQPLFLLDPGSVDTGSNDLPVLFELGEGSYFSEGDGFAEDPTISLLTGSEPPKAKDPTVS
# Sequence of ETV5 (P41161 whole entry): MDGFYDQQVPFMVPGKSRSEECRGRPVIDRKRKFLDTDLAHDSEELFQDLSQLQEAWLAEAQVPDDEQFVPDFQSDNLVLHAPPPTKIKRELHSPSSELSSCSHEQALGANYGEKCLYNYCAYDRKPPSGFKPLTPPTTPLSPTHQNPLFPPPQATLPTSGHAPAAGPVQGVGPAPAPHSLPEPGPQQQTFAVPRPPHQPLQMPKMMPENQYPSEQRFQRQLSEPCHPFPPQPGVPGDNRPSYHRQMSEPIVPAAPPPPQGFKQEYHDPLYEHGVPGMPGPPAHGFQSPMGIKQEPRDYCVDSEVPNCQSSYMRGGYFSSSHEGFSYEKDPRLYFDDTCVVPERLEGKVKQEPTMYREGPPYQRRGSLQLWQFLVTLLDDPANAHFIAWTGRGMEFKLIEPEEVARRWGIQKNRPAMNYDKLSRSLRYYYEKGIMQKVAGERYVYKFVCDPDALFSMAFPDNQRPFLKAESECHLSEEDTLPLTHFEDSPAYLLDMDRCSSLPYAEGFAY
# Sequence of CRX (O43186 whole entry): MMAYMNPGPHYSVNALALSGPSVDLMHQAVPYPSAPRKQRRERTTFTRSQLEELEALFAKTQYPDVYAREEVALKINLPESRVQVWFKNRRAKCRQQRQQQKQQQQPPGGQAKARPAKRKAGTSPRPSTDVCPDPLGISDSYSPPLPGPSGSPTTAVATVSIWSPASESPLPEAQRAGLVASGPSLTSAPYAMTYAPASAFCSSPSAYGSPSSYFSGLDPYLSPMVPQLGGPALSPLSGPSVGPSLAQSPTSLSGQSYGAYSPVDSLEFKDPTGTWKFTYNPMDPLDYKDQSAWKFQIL
# Sequence of ELF1 (P32519 whole entry): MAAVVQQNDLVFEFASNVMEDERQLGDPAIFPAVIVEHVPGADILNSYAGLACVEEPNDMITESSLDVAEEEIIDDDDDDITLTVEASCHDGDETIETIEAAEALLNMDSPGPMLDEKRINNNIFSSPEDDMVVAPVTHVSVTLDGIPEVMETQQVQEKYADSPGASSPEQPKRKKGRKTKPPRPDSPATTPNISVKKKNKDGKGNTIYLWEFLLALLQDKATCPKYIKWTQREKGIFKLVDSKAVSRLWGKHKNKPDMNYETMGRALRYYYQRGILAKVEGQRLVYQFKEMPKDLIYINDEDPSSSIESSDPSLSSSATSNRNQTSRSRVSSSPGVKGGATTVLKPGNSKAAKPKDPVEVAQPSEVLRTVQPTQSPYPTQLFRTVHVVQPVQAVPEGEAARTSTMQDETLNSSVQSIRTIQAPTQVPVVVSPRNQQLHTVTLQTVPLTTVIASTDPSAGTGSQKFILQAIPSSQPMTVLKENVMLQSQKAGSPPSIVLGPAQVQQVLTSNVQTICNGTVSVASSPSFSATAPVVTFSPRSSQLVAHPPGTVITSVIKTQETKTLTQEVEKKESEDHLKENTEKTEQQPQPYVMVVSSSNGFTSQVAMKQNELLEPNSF
# Sequence of ETV1 (P50549 whole entry): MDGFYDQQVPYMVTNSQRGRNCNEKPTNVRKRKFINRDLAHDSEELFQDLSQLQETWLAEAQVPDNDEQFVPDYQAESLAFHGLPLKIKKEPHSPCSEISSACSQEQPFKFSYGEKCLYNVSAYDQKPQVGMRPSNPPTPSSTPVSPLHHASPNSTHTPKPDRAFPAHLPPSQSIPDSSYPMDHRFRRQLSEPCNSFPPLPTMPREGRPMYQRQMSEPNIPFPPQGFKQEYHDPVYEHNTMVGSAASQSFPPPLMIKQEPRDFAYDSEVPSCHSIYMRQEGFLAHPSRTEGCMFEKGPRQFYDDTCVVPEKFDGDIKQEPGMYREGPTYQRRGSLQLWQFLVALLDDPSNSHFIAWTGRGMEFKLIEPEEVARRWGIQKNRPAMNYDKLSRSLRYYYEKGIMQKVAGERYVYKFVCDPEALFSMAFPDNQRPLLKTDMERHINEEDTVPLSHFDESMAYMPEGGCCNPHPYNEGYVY
sequence,measurement,setting,value
AAATGT,binding signal,FLI1,"1.24 fold enrichment (6-mer frequency, TF over GST control)"
same,binding signal,ELK1,"1.19 fold enrichment (6-mer frequency, TF over GST control)"
same,binding signal,GABPA,"1.25 fold enrichment (6-mer frequency, TF over GST control)"
same,binding signal,ERG,"1.31 fold enrichment (6-mer frequency, TF over GST control)"
same,binding signal,ELF1,"1.38 fold enrichment (6-mer frequency, TF over GST control)"
same,binding signal,EHF,"1.32 fold enrichment (6-mer frequency, TF over GST control)"
same,binding signal,SPI1,"1.26 fold enrichment (6-mer frequency, TF over GST control)"
same,binding signal,SPIB,"1.42 fold enrichment (6-mer frequency, TF over GST control)"
same,binding signal,ELK3,"1.37 fold enrichment (6-mer frequency, TF over GST control)"
same,binding signal,FEV,"1.27 fold enrichment (6-mer frequency, TF over GST control)"
same,binding signal,ETV5,"1.28 fold enrichment (6-mer frequency, TF over GST control)"
same,binding signal,HSF1,"1.19 fold enrichment (6-mer frequency, TF over GST control)"
same,binding signal,SPIC,"1.25 fold enrichment (6-mer frequency, TF over GST control)"
same,binding signal,ELF4,"1.27 fold enrichment (6-mer frequency, TF over GST control)"
same,binding signal,ELK4,"1.4 fold enrichment (6-mer frequency, TF over GST control)"
same,binding signal,ETV2,"1.36 fold enrichment (6-mer frequency, TF over GST control)"
same,binding signal,ELF3,"1.54 fold enrichment (6-mer frequency, TF over GST control)"
same,binding signal,CRX,"1.04 fold enrichment (6-mer frequency, TF over GST control)"
same,binding signal,ETV1,"1.39 fold enrichment (6-mer frequency, TF over GST control)"
